Results reported in PubChem BioAssay AID492972 (The Scripps Research Institute Molecular Screening Center, 2010).
Among all 340,000 compounds or so, about 930 (0.27%) were called active.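 The calls were made as follows: active = inhibition above the screen-wide average of all tested compounds plus 3 SD (cut at about 25% in these data); inactive = the rest.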 The full list was thinned out, with actives kept by preference.

Target: Platelet-activating factor acetylhydrolase IB subunit alpha1 (Homo sapiens) (UniProt Q15102)
Experiment: inhibition of PAF acetylhydrolase 1B subunit 3 – biochemical, fluorescence polarization, human, primary screen (AID 492972);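 also: 0% = enzyme with DMSO only and 100% = wells lacking PAFAH1B3 protein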
Conditions: recombinant PAFAH1B3, FP-rhodamine probe, at 3.39 µM, active compounds read high

Sequence of Platelet-activating factor acetylhydrolase IB subunit alpha1 (Homo sapiens) (Q15102 whole entry, looked up): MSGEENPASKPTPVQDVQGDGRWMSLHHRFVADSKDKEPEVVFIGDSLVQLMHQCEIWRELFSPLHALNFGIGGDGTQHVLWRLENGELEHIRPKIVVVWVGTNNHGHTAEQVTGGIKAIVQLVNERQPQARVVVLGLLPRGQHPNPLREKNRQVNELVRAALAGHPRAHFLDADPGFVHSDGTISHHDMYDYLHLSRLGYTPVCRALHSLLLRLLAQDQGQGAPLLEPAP

Row | Compound | inhibition
1 | COc1ccccc1NS(=O)(=O)N(C)C | -5.67% (inactive)
2 | Cc1c(C(=O)O)nnn1-c1nonc1N | 3.33% (inactive)
3 | COc1ccccc1C(=O)c1ccccc1C(=O)c1ccccc1 | 8.6% (inactive)
4 | COc1cccc(/C=C/C(=O)OCC(=O)N2CCN(c3ccccc3)CC2)c1 | -3.05% (inactive)
5 | CCOCCCN(C)C1CCN(C(=O)c2oc3ccccc3c2NC(=O)COc2cccc(C)c2)CC1 | 7.03% (inactive)
6 | CCCCCC(=O)Nc1ccc(-c2cn3cccnc3n2)cc1 | 8.1% (inactive)
7 | O=C(N/N=C/c1sc(N2CCCCC2)nc1-c1cccs1)c1cccnc1 | 26.1% (active)
8 | CN(N)c1nc(N2CCCC2)nc(N2CCCC2)n1 | -3.46% (inactive)
9 | CC(c1ccco1)N(C(=O)COc1ccccc1[N+](=O)[O-])c1ccccn1 (stereo unspecified) | 10.8% (inactive)
10 | COc1ccc(C(=O)OCC(=O)c2ccc(C)c(S(=O)(=O)N3CCOCC3)c2)cc1OC | 14% (inactive)
11 | COC(=O)c1ccccc1NC(=O)CSc1n[nH]c(-c2ccncc2)n1 | -3.63% (inactive)
12 | O=C1CSC(=S)N1/N=C/c1ccc(O)c([N+](=O)[O-])c1 | 31.7% (active)
13 | C[C@H](NC(=O)c1ccccc1Cl)C(=O)OCC(=O)N1CCN(c2ccccc2)CC1 | 2.77% (inactive)
14 | Cc1cc(C(=O)N/N=C/c2ccc(O)c([N+](=O)[O-])c2)c(C)n1-c1ccc(F)cc1 | 9.16% (inactive)
15 | CN(C)CCCCCN(C)Cc1cc2ccccc2o1 | 3.58% (inactive)
16 | O/N=C1\CC2(Cc3nonc31)OCCO2 | 2.79% (inactive)
17 | CCCCCNC(=O)C1c2ccccc2Oc2ccccc21 | -4.51% (inactive)
18 | O=C(Nc1ccc(OC(F)(F)F)cc1)c1ccc2c(c1)no[n+]2[O-] | 51.2% (active)
19 | COc1ccc(C2=NS(=O)(=O)N(C)C(C(=O)N(C)Cc3ccccc3)=C2)cc1 | 9.43% (inactive)
20 | COCCNC(=O)c1snc2ccc(Cl)cc12 | 8.07% (inactive)
21 | Cc1nc(NC(CC(C)C)C(=O)O)c2nc(C)oc2n1 (stereo unspecified) | 7.36% (inactive)
22 | COC(=O)C1=C(C)NC(=O)/C1=C/c1ccc(CNS(=O)(=O)c2ccc(C)cc2)o1 | 10.7% (inactive)
23 | CCN1CCc2nc(NC(=O)c3cc(F)c(F)cc3Cl)sc2C1 | 1.2% (inactive)
24 | O=C(/C=C(O)/C=C/c1ccc(O)cc1)/C=C/c1ccc(O)cc1 | 36.6% (active)
25 | NC(=O)[C@H]1CC2(CC(c3cccc(NC(=O)[C@H]4CCC(=O)N4)c3)=NO2)CN1C(=O)c1ccccc1C(=O)c1ccccc1 (stereo partly specified) | -3.78% (inactive)
26 | Cc1cc(OCCN2CCCC2)cc(C(C)C)c1 | 3.65% (inactive)
